This assay deals with SLTM (Homo sapiens, UniProt Q9NWH9). Put plainly: protein domain microarray probed with biotinylated miRNA; Domain array: 20 mM Tris-HCl pH 7.4, 200 mM KCl, 0.2 mM EDTA, 0.05% NP40, 2 ug/ul heparin, overnight 4 C. ORF array: PBS pH 7.0 with RNase inhibitor, 100 ng RNA; high values mean tight binding. The following applies: ssRNA.
Sequence of SLTM (Q9NWH9 360-485): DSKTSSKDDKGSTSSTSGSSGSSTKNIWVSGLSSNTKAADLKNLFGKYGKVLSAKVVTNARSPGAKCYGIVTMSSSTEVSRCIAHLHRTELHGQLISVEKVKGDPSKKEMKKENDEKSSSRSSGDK
In turn, AGAGGUAGUAGGUUGCAUAGUU yielded a binding signal of 123 fluorescence intensity. As for UAGCUUAUCAGACUGAUGUUGA, the figure is 33.6 ± 0.863 fluorescence intensity; as for UGAGGUAGUAGGUUGUAUGGUU, 141.8 ± 1.03 fluorescence intensity.

As for UGAGGUAGUAGGUUGUAUAGUU, the binding signal amounted to 57.9 ± 0.728 fluorescence intensity. Then UGAGGUAGUAGGUUGUGUGGUU, with 305 ± 14.8 fluorescence intensity. As for CAGUGCAAUGAUGAAAGGGCAU, the figure is 123 ± 2.81 fluorescence intensity.

These data come from paper PMC11574364.
